# According to PubChem BioAssay AID1745856 (National Center for Advancing Translational Sciences (NCATS), 2022):
# About 270 (0.23%) of roughly 120,000 compounds were called active. Entries that show only a call come without a potency. About 5% were inconclusive and are not listed. The call rests on the fitted dose curve. The full list was thinned out, with actives kept by preference.
# Test: Primary qHTS Assay for Foot and Mouth Disease Virus Antivirals against NCGC Sytravon and CBC Compound Libraries: Firefly Luciferase Signal; further: nearly all actives have a fitted effect of over 60% in size
# Conditions: FMDV antiviral cell assay; series mostly up to 57.5 µM
# Potency means the concentration at half of the fitted maximal effect.
row,Structure (SMILES),Potency
1,COc1ccccc1NC(=O)c1cc2ccccc2cc1OCC(N)=O,inactive
2,Cc1ccc(NC(=O)COC(=O)c2ccc(C3Nc4ccccc4S(=O)(=O)N3)cc2)cc1 (stereo not drawn),inactive
3,Fc1ccc(-c2ccc(CNCc3ccccc3)o2)cc1,inactive
4,CCc1ccc(Nc2nc3ccccc3nc2NS(=O)(=O)c2ccc(F)cc2)cc1,inactive
5,O=S(Cc1ccccc1)Cc1cccc(F)c1 (stereo not drawn),inactive
6,CCOc1ccc(N(Cc2ccccc2)C(=O)c2nc(SCC)ncc2Cl)cc1,inactive
7,CCOc1ccc(CN2CCC(N(C)Cc3ccccc3)CC2)cc1,inactive
8,COc1ccc2c(c1OC)C(=O)OC2Nc1nc(-c2ccccc2)cs1 (stereo not drawn),28.2 µM (active)
9,Cc1cccc(C)c1Nc1nc(-c2ccccc2)cs1,inactive
10,CCCOc1ccc(NC(=O)COc2cccc(C)c2C)c2cccnc12,inactive
11,COc1cccc(CNC(=O)COC(=O)c2c(F)cccc2F)c1,inactive
12,CCC(CC)NC(=O)COC(=O)c1ccc(C)c(C)c1,inactive
13,Clc1ccc(CNc2n[nH]c(-c3ccco3)n2)c(Cl)c1,inactive
14,CCS(=O)(=O)N1CCc2cc(C(=O)CSc3ccc(Cl)cc3)ccc21,inactive
15,O=C(Nc1cccc(I)c1)c1ccc2c3c(cccc13)CC2,inactive
16,Cc1ccc(CCNC(=O)c2noc(C)c2Cn2nc(C)cc2C)cc1,inactive
17,O=C(Cc1ccccc1)Nc1ccc2oc(-c3ccc(F)cc3)nc2c1,inactive
18,Cc1cccc(C)c1NC(=O)CN(C)CC(=O)NC(=O)NCc1ccccc1,inactive
19,COc1ccc(NC(C)=O)cc1S(=O)(=O)NC(c1ccc(F)cc1)c1cccs1 (stereo not drawn),inactive
20,CC(Cn1cccn1)NC(=O)c1cc(Cl)c2c(c1)OCO2 (stereo not drawn),inactive
21,Clc1ccc(CN2CCN(c3ncnc4nc[nH]c34)CC2)cc1,inactive
22,Cc1ccc(N2CCN(C(=O)c3nn(C)c4c3CCc3sccc3-4)CC2)c(C)c1,inactive
23,Cc1noc(C)c1CS(=O)(=O)c1ccc(Cl)cc1,inactive

row,Structure (SMILES),Potency
1,Cc1ccc2c(Cl)cc(Cl)c(OCC(=O)N3CCCCCC3)c2n1,inactive
2,CCOC(=O)c1cc(NC(=O)c2ccc(-c3ccccc3)cc2)ccc1N1CCOCC1,inactive
3,C=C(C)C#CC(Cc1ccccc1)NCC1CC1 (stereo not drawn),inactive
4,COc1ccc(C2CC(=O)Nc3c2c(=O)nc2c(C)cccn32)cc1OC (stereo not drawn),inactive
5,CCOC(=O)C1=C(C)NC(=O)NC1c1ccc(C(=O)OC)cc1 (stereo not drawn),inactive
6,CC(C)CNC(=O)COC(=O)Cc1nn(C)c(=O)c2ccccc12,inactive
7,C=CCn1c(-n2nc(C)cc2C)nc2c1c(=O)n(CCOCC)c(=O)n2C,inactive
8,CCOC(=O)C1(C(C)=O)CC(C(=O)c2ccccc2)C(c2ccccc2)C(C(=O)c2ccccc2)C1 (stereo not drawn),inactive
9,CCCS(=O)(=O)c1ncc(Cl)c(C(=O)Nc2scc(-c3ccccc3)c2C(=O)OCC)n1,inactive
10,CC1CCN(S(=O)(=O)N(C)Cc2ccc3c(c2)OCCO3)CC1,inactive
11,Cc1occc1-c1nnc(SCC(=O)N2c3ccccc3CC2C)o1 (stereo not drawn),inactive
12,CCOc1cc(/C=C2\NC(=O)NC2=O)cc(Br)c1OCc1cccc2ccccc12,inactive
13,O=C(NC12CC3CC(CC(C3)C1)C2)C1CCCO1 (stereo not drawn),inactive
14,COc1ccc(-c2cc(C(=O)N3CCN(CC(=O)N4CCOCC4)CC3)c3ccccc3n2)cc1,inactive
15,Cc1cc(=O)n2c3ccccc3n(CC(O)CNc3ccc(Cl)cc3)c2c1C#N (stereo not drawn),inactive
16,Cc1cc(=O)oc2c(C)c(OCC(=O)NCCc3ccc(S(N)(=O)=O)cc3)ccc12,inactive
17,O=C(c1ccn(COc2ccccc2)n1)N1CCN(Cc2ccc(Cl)c(Cl)c2)CC1,inactive
18,Cc1cc(=O)oc2cc(OCC(=O)Nc3ccc(S(=O)(=O)N4CCOCC4)cc3)ccc12,inactive
19,Cc1c(Cl)cccc1NC(=O)Cn1cc(C(=O)c2cccs2)c2ccccc21,7.08 µM (active)
20,CCCCC(CC)CNC(=O)CCCCn1c(=O)[nH]c2ccsc2c1=O (stereo not drawn),inactive
21,COc1ccc(C(=O)Nc2c(NCC3CCCCC3)c3ccccc3oc2=O)cc1OC,inactive
22,COCCn1c(-n2nc(C)cc2C)nc2c1c(=O)n(Cc1ccccc1F)c(=O)n2C,inactive
23,Cc1ccc(NC(=O)C(Sc2ccccc2)c2ccccc2)cc1C (stereo not drawn),inactive

row,Structure (SMILES),Potency
1,COc1ccc(C=O)cc1OCc1c(F)cccc1Cl,inactive
2,COc1ccccc1Oc1coc2cc(OCc3ccc(Cl)cc3)ccc2c1=O,inactive
3,CCCCn1c(=O)[nH]c(=O)c2c1nc(-c1ccc(OCC#N)c(OC)c1)n2C,inactive
4,Cc1cc(C)c2c(c1)/C(=N/Nc1nc3ccccc3[nH]1)CCC2,4.47 µM (active)
5,CCCCC(CC)CNc1ncnc2sccc12 (stereo not drawn),8.91 µM (active)
6,C(=N\N=C(c1ccccc1)c1ccccc1)/c1c[nH]c2ccccc12,inactive
7,COc1ccccc1Nc1cc(C(=O)NCCCN(C)C2CCCCC2)c2ccccc2n1,28.2 µM (active)
8,CCOc1ccccc1-c1nn2c(CN3CCCCC3)nnc2s1,inactive
9,CNC(=O)NC(=O)CN1CCCC(c2nc3ccccc3o2)C1 (stereo not drawn),inactive
10,COc1cccc(NC(=O)CCCc2nc(C(C)C)no2)c1,inactive
11,Cc1ccc(-c2cc(-c3ccccc3)c(C#N)c(SCCS(=O)Cc3ccccc3)n2)cc1 (stereo not drawn),inactive
12,COC(=O)c1c(C)[nH]c(C(=O)N2CCCCCC2c2ccc(OC)cc2)c1C (stereo not drawn),inactive
13,Cc1ccc(NC(=O)c2nc(S(=O)(=O)Cc3cccc(C)c3)ncc2Cl)cc1,22.4 µM (active)
14,O=C(NCc1ccccn1)C1c2ccccc2C(=O)N(C2CCCC2)C12CCCC2 (stereo not drawn),inactive
15,Fc1ccc(N=Cc2cccc(Oc3ccccc3)c2)c(F)c1F,inactive
16,COc1c(C)cccc1C(=O)Nc1cccc2ncccc12,inactive
17,CCCn1c(NC(=O)c2oc3ccc(OC)cc3c2C)nc2ccccc21,inactive
18,CCCCN(C)C(=O)C1CCC(Cn2c(=O)c3sccc3n(Cc3ccccc3)c2=O)CC1 (stereo not drawn),inactive
19,CCc1cccc(CC)c1NC(=O)CC(C)(C(=O)O)c1ccccc1 (stereo not drawn),inactive
20,Cc1cnc2c(S(=O)(=O)N3CCN(C(C)CC#N)CC3)cccc2c1 (stereo not drawn),inactive
21,Cc1ccc2nc(-c3ccccn3)cc(C(=O)O)c2c1,inactive
22,CCN(CC)C(=O)c1sc2nc(C(C)(C)C)nc(C)c2c1C,inactive
